GPR151 activ = human GPR151 activation. PathHunter beta-arrestin GPR151 cells, luminescence. activation, % at 11.2 µM. AID 1508602. 1% of 650,000 active. Q8TDV0; in the data active = activation above about 4.9%
TEAD-YAP inh = TEAD-YAP interaction inhibition; HEK-TIYL cells, TEAD-Gal4/YAP UAS-luciferase luminescence; inhibition, % at 9.12 µM; 1.4% of 640,000 active; in the data active = inhibition above about 32%
FBW7 activator = activators of human E3 ligase FBW7; AID 1259310; 0.13% of 650,000 active; AlphaScreen FBW7–phospho-cyclin E peptide binding, activator screen; normalized activity (activation), % at 26.1 µM; in the data active = normalized activity above about 1.9%;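 note: purified mutant Fbw7 with reduced substrate affinity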
MITF primary = blocks human microphthalmia-associated transcription factor. AID 1259374. AlphaScreen MITF homodimerization, bead proximity signal. inhibition, % at 2.6 µM. 0.91% of 650,000 active. O75030; in the data active = inhibition above about 50%
Target sequence (O75030 whole entry, looked up): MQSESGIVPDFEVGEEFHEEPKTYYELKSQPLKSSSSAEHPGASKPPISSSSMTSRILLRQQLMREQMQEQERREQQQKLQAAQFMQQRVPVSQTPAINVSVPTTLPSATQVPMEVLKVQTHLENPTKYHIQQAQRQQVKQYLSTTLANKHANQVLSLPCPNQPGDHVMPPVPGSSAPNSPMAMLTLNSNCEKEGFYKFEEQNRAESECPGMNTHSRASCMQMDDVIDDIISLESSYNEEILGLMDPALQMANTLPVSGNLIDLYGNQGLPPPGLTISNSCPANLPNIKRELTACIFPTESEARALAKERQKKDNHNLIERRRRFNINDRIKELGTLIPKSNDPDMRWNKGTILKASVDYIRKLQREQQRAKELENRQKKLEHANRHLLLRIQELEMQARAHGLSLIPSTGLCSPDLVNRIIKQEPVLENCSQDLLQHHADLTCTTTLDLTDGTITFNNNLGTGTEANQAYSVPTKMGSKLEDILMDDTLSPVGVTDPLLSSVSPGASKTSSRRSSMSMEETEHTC
GPR151 confirm = confirmation of human GPR151 activators | shares compounds with GPR151 activ | GPR151 PathHunter beta-arrestin cells, luminescence, 90 min; % of EA-reagent control over plate median | activation, % at 11.2 µM | 6,700 tested, under 10 active | AID 1508609;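 active = mean percent activation across replicates above the confirmation screen cutoff of 4.91%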
GPR119 counter = GPR119 activation, counter-screen for GPR151 activators | activation, % at 11.2 µM | GPR119 PathHunter beta-arrestin cells, luminescence, 90 min; 0 = compound-well median, 100 = enzyme-acceptor control | shares compounds with GPR151 activ | 0.3% of 6,700 active | AID 1508611;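 active = mean percent activation in the counterscreen above 29.09%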;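 note: counterscreen on off-target GPR119 to flag nonselective hits from the GPR151 activator screen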
Of the large screens only hits and unclear results are named; the others gave an inactive call (follow-up assays come after a bar, where shown); ! = a repeat was not active. The list is not random: actives were taken first. Their share in the collection is about 3.5%.

CCOc1cc(C=O)ccc1OCC(=O)OC	none
Cc1cc(C)n(-c2cc(N3CCN(C(=O)c4ccccc4Br)CC3)ccc2[N+](=O)[O-])n1	none
Cc1cccc(-c2cc(C(=O)N3CCN(C)CC3)c3ccccc3n2)c1	GPR151 activ 5.7 | GPR151 confirm inactive | GPR119 counter inactive
CCOC(=O)Nc1nnc(Cc2ccc(Cl)c(Cl)c2)s1	GPR151 activ 5.8 | GPR151 confirm inactive | GPR119 counter inactive
Cc1cc(NC(=O)CSc2nc3ccsc3c(=O)n2-c2ccc(C(N)=O)cc2)no1	GPR151 activ 5.0 | GPR151 confirm inactive | GPR119 counter inactive
COc1ccc(OC)c(CN2CCN(Cc3ccc(F)cc3)C(CCO)C2)c1 (stereo not drawn)	none
CC(=O)c1ccc(-c2cc(F)cc3c2OC(CNC(=O)CN(C)C)C3)s1 (stereo not drawn)	GPR151 activ 5.6 | GPR151 confirm inactive | GPR119 counter inactive
Cc1cc(C(C)(C)C)ccc1OCCCNCCN	none
CC(C)N(CCNc1nc(Nc2cccc(N(C)C)c2)nc2c1ncn2-c1ccsc1)C(C)C	GPR151 activ 5.7 | GPR151 confirm inactive | GPR119 counter inactive
CCOc1ccccc1CN1CCC(n2nccc2NC(=O)C(C)(C)C)CC1	GPR151 activ 6.8 | GPR151 confirm inactive | GPR119 counter inactive
CCOc1ccc(C(=O)NC(=S)Nc2ccccc2C(=O)OC)cc1	GPR151 activ 6.8 | GPR151 confirm inactive | GPR119 counter inactive
O=C(COc1ccc(Cl)cc1Cl)NCCCCO	none
O=C1CC(c2ccccc2)Sc2nc3ccccc3n21 (stereo not drawn)	none
O=C(CSc1nnc(NC(=O)Cc2ccc(F)cc2)s1)NCC1CCCO1 (stereo not drawn)	GPR151 activ 5.0 | GPR151 confirm inactive | GPR119 counter inactive
Cc1ccc(NC(=S)N2CCN(c3ccccn3)CC2)c(C)c1	none
COc1cccc(C(=O)COc2ccc(N3C(=O)C4C5CCC(C5)C4C3=O)cc2)c1 (stereo not drawn)	none
O=C(Cn1nnnc1CN1CCCCCC1)N1CCCCC1c1cccnc1 (stereo not drawn)	GPR151 activ 5.7 | GPR151 confirm inactive | GPR119 counter inactive
c1cnc2c(Oc3ncnc4sc5c(c34)CCCC5)cccc2c1	none
O=C(c1nn2c(C(F)(F)F)cc(-c3cccs3)nc2c1Cl)N1CCCCC1	GPR151 activ 6.4 | GPR151 confirm inactive | GPR119 counter inactive
Cc1cc(NCC2CCCO2)nc(Nc2ccc(N3CCOCC3)cc2)n1 (stereo not drawn)	GPR151 activ 4.9 | GPR151 confirm inactive | GPR119 counter inactive
CCCOc1ccc(/C=C2/SC(N3CCCC3)=NC2=O)cc1	none
O=S(=O)(c1ccc(Oc2ccc(S(=O)(=O)N3CCC4(CC3)OCCO4)cc2)cc1)N1CCC2(CC1)OCCO2	GPR151 activ 8.5 | GPR151 confirm inactive | GPR119 counter inactive
Cc1ccccc1-n1ncc2c(NCc3ccc(F)cc3)ncnc21	none
CC(O)CC(=O)N1CCc2cc(S(=O)(=O)N(C)C)ccc21 (stereo not drawn)	GPR151 activ 5.3 | GPR151 confirm inactive | GPR119 counter inactive
CC(/C=C/c1ccc2c(c1)OCO2)=N\NC(=O)c1cc(C)[nH]n1	none
COc1ccc(NC(=O)CSc2nc3ccc(N)cc3s2)cc1	none
Cc1cc(C(=O)/C=C/c2ccc(OCC(=O)O)cc2)c(C)s1	GPR151 activ 6.1 | GPR151 confirm inactive | GPR119 counter inactive
CCOc1ccc(-c2nc(NC(C)=O)c3c(=O)oc4c(OC)cccc4c3n2)cc1	GPR151 activ 9.2 | GPR151 confirm inactive | GPR119 counter inactive
CCc1n[nH]c(=S)n1/N=C/c1ccc(C)cc1	none
Cn1cccc1-c1nc2ccc(N)cc2[nH]1	GPR151 activ 6.3 | GPR151 confirm inactive | GPR119 counter inactive
COc1ccc(-c2noc(CSc3nc(N)c(-c4ccccc4)c(=O)[nH]3)n2)cc1OC	GPR151 activ 5.7 | GPR151 confirm inactive | GPR119 counter inactive
CCOC(=O)/C(=C\c1ccco1)NC(=O)c1ccccc1I	GPR151 activ 12 | GPR151 confirm inactive | GPR119 counter inactive
CC(=O)N1CCN(C2=NC(=O)/C(=C\c3ccccc3OC(C)C)S2)CC1	none
COC(=O)C(Sc1cc2c(cc1O)OCO2)(C(F)(F)F)C(F)(F)F	GPR151 activ 5.3 | GPR151 confirm inactive | GPR119 counter inactive
CCc1cc2cc3c(cc2nc1SCCN1CCOCC1)OCCO3	none
C=CCN(C#N)c1nc(OC)nc(N2CCCC2)n1	GPR151 activ 14 | GPR151 confirm inactive | GPR119 counter inactive
C/C(=N\NC(=O)c1ccc(N)cc1)c1ccc(F)cc1	none
O=C(CCCn1cnc(-c2ccccc2)cc1=O)NCCc1csc(-c2ccccc2)n1	GPR151 activ 9.2 | GPR151 confirm inactive | GPR119 counter inactive
O=C(Nc1nccs1)c1ccc(Br)c(S(=O)(=O)N2CCCCC2)c1	none
N#Cc1c(NC(=O)c2nn3c(C(F)(F)F)cc(-c4cccs4)nc3c2Cl)sc2c1CCCC2	GPR151 activ 9.2 | GPR151 confirm inactive | GPR119 counter inactive
CC(C)N(CCNC(=O)c1ccc2nc(Nc3ccc4ncccc4c3)sc2c1)C(C)C	none
OC(CN1CCOCC1)Cn1cnc2c(SCc3ccccc3)ncnc21 (stereo not drawn)	GPR151 activ 6.0 | GPR151 confirm inactive | GPR119 counter inactive
CC(C)N(CCNc1nc(Nc2nccc3ccccc23)nc2c1ncn2C1CCCCC1)C(C)C	none
CC1(C(=O)NC2CCCCCC2)CN(S(C)(=O)=O)CC(=O)N1c1ccc(Cl)cc1 (stereo not drawn)	GPR151 activ 7.7 | GPR151 confirm inactive | GPR119 counter inactive
CCOc1ccc(N(CC(=O)NCC(C)C)S(=O)(=O)c2ccc(Cl)cc2)cc1	none
CCC(C(=O)NC1CCCCC1C)n1nc(C)n2c(cc3occc32)c1=O (stereo not drawn)	none
Cc1ccc(NC(=O)c2sc3cc(C)ccc3c2Cl)cc1	none
CCOC(=O)N1CCN(C(=O)c2ccc3c(=O)n(-c4ccccc4)c(SCc4cccc([N+](=O)[O-])c4)nc3c2)CC1	none
O=C(Nc1ccnn1C1CCN(Cc2ccccc2F)CC1)C1CCCC1	GPR151 activ 5.3 | GPR151 confirm inactive | GPR119 counter inactive
CC1(C2CCN(Cc3nc(-c4ccccc4)cs3)CC2)NC(=O)NC1=O (stereo not drawn)	GPR151 activ 5.6 | GPR151 confirm inactive | GPR119 counter inactive
COc1ccc(NS(=O)(=O)c2ccc(Br)c(C(=O)Nc3ccccc3)c2)cc1	GPR151 activ 6.2 | GPR151 confirm inactive | GPR119 counter inactive
CC(=O)N1CCN(C(=O)c2nn(-c3ccc(F)cc3)cc2OCc2ccccc2)CC1	none
CSc1ccccc1C(=O)Nc1ccccc1Cl	GPR151 activ 8.2 | GPR151 confirm inactive | GPR119 counter inactive
Brc1cccc(OCCN2CCNCC2)c1	none
Cc1ccc(Sc2cc(C(=O)NC3CC3)c3ccccc3n2)cc1	GPR151 activ 5.4 | GPR151 confirm inactive | GPR119 counter inactive
O=C(O)c1ccc(S(=O)(=O)c2ccc(F)cc2)c([N+](=O)[O-])c1	none
CCn1c(=O)c2c(nc3n(C)c(C)cn23)n(C)c1=O	GPR151 activ 8.0 | GPR151 confirm inactive | GPR119 counter inactive
